A number with no mark means an inactive call. Activity calls are given as the source filed them. Unless noted, no stated cut-off is given here; in the data, active means inhibition above about 30%; inactive means the rest.
Experiments:
[1] = biological target: Nuclear receptor coactivator 3 (Homo sapiens) (UniProt Q9Y6Q9); experiment: NCOA3 GAL4-fusion reporter inhibition – cell-based, luminescence, quadruplicate, confirmation (AID 588792;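 active means mean inhibition over 43.08%, the solvent-only control mean plus 3 SD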;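 further: 0% = DMSO treated cells and 100% = gossypol at 36 µM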); conditions: HEK293 GAL4-SRC3 luciferase reporter, at 3.6 µM, hits give high values
[2] = test system: transactivating tegument protein VP16 (Human herpesvirus 1), Gal4-VP16 luciferase reporter; experiment: repression of VP16-driven luciferase reporter – cell-based, luminescence, high throughput, counter-screen for SRC3 inhibitor project (AID 588794); conditions: mammalian cells, at 3.6 µM, hits give high values
[3] = biological target: Nuclear receptor coactivator 1 (Homo sapiens) (UniProt Q15788); experiment: NCOA1 GAL4-fusion reporter inhibition – cell-based, luminescence, quadruplicate, confirmation (AID 588820;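 active means mean inhibition above 46.68%, the untreated control wells mean plus 3 SD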;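 further: 0% = DMSO wells and 100% = gossypol 36 µM treated wells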); conditions: HEK293 GAL4-SRC1 luciferase reporter, at 3.6 µM, hits give high values
[4] = repression of VP16-driven luciferase reporter – cell-based, luminescence, high throughput, counter-screen for SRC1 inhibitor project (AID 588824; in the data active means inhibition above about 25%); conditions: cell-based VP16 transactivation luciferase luminescence; at 3.6 µM; hits give high values

Nuclear receptor coactivator 1 (Homo sapiens), sequence (Q15788 whole entry, looked up, the tested form may be a part): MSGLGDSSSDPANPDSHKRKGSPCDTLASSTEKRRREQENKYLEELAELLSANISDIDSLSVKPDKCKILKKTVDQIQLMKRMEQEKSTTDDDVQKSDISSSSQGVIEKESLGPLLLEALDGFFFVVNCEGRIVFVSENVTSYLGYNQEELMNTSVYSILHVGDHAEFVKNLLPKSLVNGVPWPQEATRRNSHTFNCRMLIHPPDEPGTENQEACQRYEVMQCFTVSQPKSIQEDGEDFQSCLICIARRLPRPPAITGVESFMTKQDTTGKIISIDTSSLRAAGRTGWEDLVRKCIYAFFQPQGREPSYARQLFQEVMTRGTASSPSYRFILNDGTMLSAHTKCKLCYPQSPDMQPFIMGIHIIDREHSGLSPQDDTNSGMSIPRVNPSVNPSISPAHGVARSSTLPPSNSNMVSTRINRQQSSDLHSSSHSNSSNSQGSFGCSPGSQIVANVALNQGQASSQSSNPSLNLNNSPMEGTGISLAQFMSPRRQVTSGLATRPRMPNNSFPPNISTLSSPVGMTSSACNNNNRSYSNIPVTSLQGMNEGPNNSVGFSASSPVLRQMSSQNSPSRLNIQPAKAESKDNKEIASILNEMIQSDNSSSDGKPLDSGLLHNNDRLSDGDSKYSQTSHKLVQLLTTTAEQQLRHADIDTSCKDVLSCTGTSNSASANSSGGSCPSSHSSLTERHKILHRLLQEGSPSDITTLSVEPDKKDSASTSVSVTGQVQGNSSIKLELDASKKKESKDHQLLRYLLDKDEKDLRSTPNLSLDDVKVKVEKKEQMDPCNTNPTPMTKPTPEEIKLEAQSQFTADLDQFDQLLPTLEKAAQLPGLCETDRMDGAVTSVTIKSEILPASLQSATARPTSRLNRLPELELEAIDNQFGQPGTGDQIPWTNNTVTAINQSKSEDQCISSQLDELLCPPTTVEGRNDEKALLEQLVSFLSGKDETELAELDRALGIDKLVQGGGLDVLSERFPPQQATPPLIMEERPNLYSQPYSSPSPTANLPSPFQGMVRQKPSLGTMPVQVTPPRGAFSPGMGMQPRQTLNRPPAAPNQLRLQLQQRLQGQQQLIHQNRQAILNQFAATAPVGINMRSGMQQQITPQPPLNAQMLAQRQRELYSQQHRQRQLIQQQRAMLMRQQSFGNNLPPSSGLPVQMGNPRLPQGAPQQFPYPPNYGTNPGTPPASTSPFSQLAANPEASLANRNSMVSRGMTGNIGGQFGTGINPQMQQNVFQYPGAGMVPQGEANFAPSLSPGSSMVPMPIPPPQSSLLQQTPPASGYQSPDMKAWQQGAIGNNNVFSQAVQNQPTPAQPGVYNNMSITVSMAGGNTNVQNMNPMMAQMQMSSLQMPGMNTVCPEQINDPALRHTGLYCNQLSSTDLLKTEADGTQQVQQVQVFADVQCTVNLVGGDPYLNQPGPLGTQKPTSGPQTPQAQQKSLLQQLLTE
Nuclear receptor coactivator 3 (Homo sapiens), sequence (Q9Y6Q9 whole entry, looked up, the tested form may be a part): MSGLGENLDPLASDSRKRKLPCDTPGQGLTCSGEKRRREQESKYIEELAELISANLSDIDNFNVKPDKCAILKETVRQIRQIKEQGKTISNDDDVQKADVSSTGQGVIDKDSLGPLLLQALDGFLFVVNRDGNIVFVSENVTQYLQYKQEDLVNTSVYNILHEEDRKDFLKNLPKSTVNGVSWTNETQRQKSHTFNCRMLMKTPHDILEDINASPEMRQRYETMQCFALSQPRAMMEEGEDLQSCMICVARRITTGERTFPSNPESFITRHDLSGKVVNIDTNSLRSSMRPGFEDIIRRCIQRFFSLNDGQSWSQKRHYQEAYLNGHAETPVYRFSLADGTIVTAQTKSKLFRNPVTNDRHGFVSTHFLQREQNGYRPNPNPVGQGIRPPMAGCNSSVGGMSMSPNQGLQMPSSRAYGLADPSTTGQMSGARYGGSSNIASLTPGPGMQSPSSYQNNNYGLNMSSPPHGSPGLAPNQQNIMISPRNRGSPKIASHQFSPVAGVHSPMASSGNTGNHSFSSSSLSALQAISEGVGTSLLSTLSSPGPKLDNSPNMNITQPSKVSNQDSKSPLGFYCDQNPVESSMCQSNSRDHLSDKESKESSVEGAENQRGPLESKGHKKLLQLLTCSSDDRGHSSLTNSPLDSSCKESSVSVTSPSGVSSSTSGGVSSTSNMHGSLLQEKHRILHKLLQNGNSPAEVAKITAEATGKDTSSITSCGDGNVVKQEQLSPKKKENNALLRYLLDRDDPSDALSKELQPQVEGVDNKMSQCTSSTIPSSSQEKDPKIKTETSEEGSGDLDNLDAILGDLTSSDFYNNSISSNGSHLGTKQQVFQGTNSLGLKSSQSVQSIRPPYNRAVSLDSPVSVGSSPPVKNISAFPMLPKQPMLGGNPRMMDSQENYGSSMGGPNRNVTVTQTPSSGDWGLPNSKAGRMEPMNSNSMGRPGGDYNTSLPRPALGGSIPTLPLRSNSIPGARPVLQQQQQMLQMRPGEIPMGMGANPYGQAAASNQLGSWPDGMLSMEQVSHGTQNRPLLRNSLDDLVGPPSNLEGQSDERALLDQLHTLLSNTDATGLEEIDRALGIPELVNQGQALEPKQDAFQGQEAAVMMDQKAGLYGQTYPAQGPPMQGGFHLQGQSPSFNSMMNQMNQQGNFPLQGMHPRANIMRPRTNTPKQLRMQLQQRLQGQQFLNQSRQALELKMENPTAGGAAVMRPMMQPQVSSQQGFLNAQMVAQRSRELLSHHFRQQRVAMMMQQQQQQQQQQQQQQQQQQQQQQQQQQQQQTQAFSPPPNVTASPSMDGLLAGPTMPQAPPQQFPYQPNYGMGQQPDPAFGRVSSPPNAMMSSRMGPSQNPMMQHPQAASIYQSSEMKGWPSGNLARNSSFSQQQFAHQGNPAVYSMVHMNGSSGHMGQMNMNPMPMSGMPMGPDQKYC

Structure (SMILES) | inhibition [1] | inhibition [2] | inhibition [3] | inhibition [4]
O=S(=O)(/C(=C\c1ccc(C(F)(F)F)cc1)c1nc2ccccc2[nH]1)c1ccccc1 | 69.8% (active) | 25.6% | -29.1% | 42.4% (active)
O=C(NC(=O)N1CCN(c2cccc(Cl)c2)CC1)c1ccccc1 | 23.9% | 43.6% (active) | 17.9% | 41.2% (active)
O=C(Nc1ccc(S(=O)(=O)N2CCCCC2)cc1)c1ccc(CN2CCOCC2)cc1 | 15.9% | 46% (active) | -6% | 47.1% (active)
Cc1cc(/C=C2/C(=O)NN(c3ccccc3)C2=O)c(C)n1-c1ccc(O)cc1 | -13.6% | -41.7% | -66% | -74.4%
O=C(CCl)N1N=C(c2cccs2)CC1c1ccco1 (stereo unspecified) | 27.7% | 6.29% | 18.4% | 17.4%
O=C(Nc1nc(-c2ccc3ccccc3c2)cs1)C1CCN(S(=O)(=O)c2cccs2)CC1 | 8.55% | 32.2% (active) | -6.77% | 33.2% (active)
Cc1ccc(C(=O)Nc2nc(-c3ccccn3)cs2)cc1S(=O)(=O)N1CCOCC1 | 17% | 29% | 13.8% | 35.8% (active)
NC(=O)c1sc2nc3c(c(-c4ccco4)c2c1N)CCC3 | 53.9% (active) | 8.75% | 52.9% (active) | 33.1% (active)
CCCCC(=O)NC(c1ccc(C(C)C)cc1)c1ccc2cccnc2c1O (stereo unspecified) | 62% (active) | 61.1% (active) | 58.2% (active) | 66% (active)
CCOc1cc(C(N)=O)cc(Br)c1OC | 29.6% | 20.8% | 29.3% | 14.2%
COc1ccc(-c2cn[nH]c2-c2ccc(OCc3ccc([N+](=O)[O-])cc3)cc2O)cc1 | 33.1% | 34% (active) | 39.1% | 27.4% (active)
CN1CC(=O)N2C(c3cccc([N+](=O)[O-])c3)c3[nH]c4ccccc4c3C[C@H]2C1=O (stereo partly specified) | 36.1% | 36.7% (active) | 26.9% | 34.5% (active)
Cc1ccc(-c2n[nH]c(=S)n2/N=C/c2ccncc2)cc1 | 26% | 19.3% | 37.6% | 28.7% (active)
O=[N+]([O-])c1ccc(Oc2ccc(F)cc2)c2ccncc12 | 46.8% (active) | 36% (active) | 47.6% (active) | 35.4% (active)
c1cnc2ccc(-n3ccnc3)cc2c1 | 24.2% | 23.8% | 19.9% | 22.4%
O=C(Nc1nc(-c2ccccc2)cs1)C1CCCN(S(=O)(=O)c2ccccc2)C1 (stereo unspecified) | -1.67% | 16.4% | -23.1% | 22.9%
Cc1ccc2c(C)nc(Nc3nc(CSc4nc5ccccc5[nH]4)cc(=O)[nH]3)nc2c1 | 12.4% | 16.1% | -14.6% | 17.5%
Cc1cc2[nH]c3ccccc3c2c(C)n1 | -0.94% | 18.7% | -3.38% | 9.89%
COc1cccc(/C=N/NC(=O)c2cc(-c3cccn3C)n[nH]2)c1O | 41.2% | 35.7% (active) | 37.6% | 35.6% (active)
Cc1ccc(S(=O)(=O)N2C[C@@H]3CCCC[C@@H]3[C@@H](C)[C@H]2c2cn(Cc3ccccc3)c3ncccc23)cc1 | 22.3% | 47.6% (active) | 25.8% | 42.2% (active)
CC(C)(C)c1nnc(N/N=C/c2cc(Br)ccc2O)n(N)c1=O | 79% (active) | 69.2% (active) | 72% (active) | 63% (active)
Cc1cc(=O)[nH]c(Nc2cccc(Br)c2)n1 | 22.7% | 23.7% | 34.2% | 24.4%
c1ccc(-c2noc(-c3ccc4ccccc4c3)n2)nc1 | 43.7% (active) | 19.2% | -79.6% | 23.7%
Cc1csc(CNc2ncnc3ccc(-c4ccoc4)cc23)c1 | 52.7% (active) | 47.6% (active) | 48% (active) | 44.5% (active)

Source: PubChem BioAssay
